SMILES strings stand for the structures. About 83,000 compounds went through this panel and 20% of them were active in at least one assay; those are over-represented in the sample as a whole.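 Cell lines were cultured in 96-well plates, exposed to a single compound concentration, and assessed for percent growth 48 hours later.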 A number with no mark means an inactive call. Activity calls are given as the source filed them. Rule for the calls: active = growth percent below 10; inactive = the rest.

Holding throughout (assay): NCI-60 one-dose screen, 48 h (100 = growth as untreated, 0 = no growth, -100 = all killed)
Holding throughout (details): 10 µM unless noted

For test [1], the system named is SR leukemia.
Test [2] concerns RPMI-8226 leukemia.
Test [3] concerns OVCAR-8 ovarian.
The test system of test [4] is OVCAR-5 ovarian.
Test [5] deals with OVCAR-4 ovarian.
Test [6] deals with SK-OV-3 ovarian.
Test [7] deals with IGROV1 ovarian.
The test system of test [8] is HS 578T breast.
Test [9] concerns NCI/ADR-RES ovarian.

With `COc1ccc2c(c1)c(-c1nn3cc(-c4ccncc4)nc3s1)cn2C`, the growth in test [1] was -3.79% (active); in [2], 61.4%; in test [3], 71.7%; in [4] it was 102%; in [5] it was 82.3%; in test [6], 93.6%. For the same molecule, the growth in test [7] was 70.3%; in test [8] it was 86.9%; in test [9], 69.8%.
On to `COc1ccc([C@H]2C(=O)N(c3cc(OC)c(OC)c(OC)c3)[C@@H]2c2ccc(OC)c(O)c2)cc1`, for which the growth was 11.4% in [1]; 22.2% in test [2]; 5.81% (active) in [3]; 34.6% in [4]; 63.5% in test [5]; 27.5% in test [6]. Also, the growth in test [7] was 28.2%; in test [8] it was 2.75% (active); in test [9] it was 10.4%.
On to `CN1CCN(c2ccc(Nc3nc(NCCNS(=O)(=O)c4ccc(Cl)cc4)c4sccc4n3)cc2)CC1`, for which the growth is 22.7% in test [1]; 80.8% in test [2]; 101% in [3]; 98.7% in [4]; 84% in [5]; 121% in [6]. Also, the growth in test [7] was 92.9%; in [8], 81.2%; in [9] it was 100%.
`C#CCOc1ccc(-c2csc(NC(=O)C=C)n2)cc1NS(=O)(=O)c1cccc2c(N(C)C)cccc12`: the growth in test [1] was 8.34% (active); in test [2], -9.93% (active); in test [3], 23.2%; in [4] it was 81.1%; in test [5], 63.2%; in [6], 118%. For the same molecule, the growth was 32.3% in test [7], 79.2% in test [8] and 27.5% in test [9].
On to `C=C(C=O)[C@@H]1CC[C@]2(C(=O)O)CC[C@]3(C)C(CC[C@@H]4[C@@](C)(CCC#N)[C@H](C(=C)C=O)CC[C@]43C)[C@@H]12` (stereo partly specified), for which the growth was 0.41% (active) in test [1]; -8.52% (active) in [2]; -9.95% (active) in [3]; 127% in [4]; 18.7% in test [5]; 126% in test [6]. In addition, the growth was 14.6% in test [7], 47.1% in test [8] and 5.79% (active) in [9].
For `Cc1ccc(Nc2nc(SC(C)C)nc(-c3ccccc3)c2C#N)cc1`, the growth in [1] is 102%; in test [2], 99%; in test [3] it was 97%; in test [4], 81.8%; in test [5], 87.3%; in [6], 96.2%. For the same molecule, the growth in test [7] was 91%; in [8] it was 87.8%; in test [9] it was 92.2%.
On to `CNC(=O)c1cc(Oc2ccc3c(c2)sc2nc(-c4ccc(N(C)C)cc4)cn23)ccn1`, for which the growth in test [1] is 13.2%; in test [2], 6.21% (active); in test [3] it was 14%; in [4], 39.4%; in [5], 70.7%; in test [6] it was 49.2%. The growth in test [7] was 21.5%; in [8], 44.1%; in [9], 0.629% (active).
For `CN1CCC[C@]2(C)[C@H]3CC[C@@H]4[C@@H]5[C@H]6OC[C@@]5(CCC6(C)C)CC[C@@]4(C)[C@]3(C)CC[C@H]2C1(C)C`, the growth is 5.47% (active) in test [1]; 30.2% in test [2]; 22.3% in [3]; 103% in test [4]; 86.9% in test [5]; 118% in [6]. The figures for the growth in test [7], in test [8] and in test [9] were 77.8%, 99% and 95.5%, respectively.
Regarding `O=C(CCCCCCN1CC(=O)N2[C@@H](C3CC3)c3[nH]c4ccccc4c3C[C@H]2C1=O)NO`, the growth in test [1] was 36.5%; in test [2], 56.2%; in test [3], 37.5%; in test [4], 71.8%; in [5] it was 97.6%; in test [6], 102%. Further, the figures for the growth in test [7], in [8] and in [9] were 89.2%, 62% and 75.7%, respectively.
Consider `COC(=O)[C@@H](Cc1c[nH]c2ccccc12)NC(=O)CCCCOc1cc(O)c2c(=O)cc(-c3ccccc3)oc2c1`, for which the growth in test [1] was 72.3%; in test [2], 71.8%; in test [3] it was 87.5%; in test [4] it was 104%; in test [5] it was 80%; in test [6] it was 97.7%. Also, the growth in test [7] was 87.5%; in test [8], 80.9%; in test [9], 80.9%.
`COc1ccc(-c2c(C(N)=O)c(N)n(Cc3nc4ccccc4[nH]3)c(=O)c2C#N)c(OC)c1`: the growth is 90.5% in test [1]; 99% in [2]; 97.2% in [3]; 110% in test [4]; 108% in test [5]; 90.9% in [6]. Besides, the growth was 72% in [7], 99.2% in test [8] and 102% in [9].
For `Cc1ccccc1Nc1nc(SC(C)C)nc(-c2ccccc2)c1C#N`, the growth in test [1] is 89.6%; in test [2], 83.8%; in test [3], 19.9%; in [4], 71.9%; in test [5], 13.4%; in test [6] it was 94.3%. The growth is -50.3% (active) in [7], 63.1% in test [8] and 34.7% in test [9].
For the molecule `C=C(C)[C@@H]1CC[C@]2(COP(=O)(OCC)OCC)CC[C@]3(C)[C@H](CC[C@@H]4[C@@]5(C)CC[C@H](OP(=O)(OCC)OCC)C(C)(C)[C@@H]5CC[C@]43C)[C@@H]12`, the growth in test [1] is 30.2%; in test [2] it was -18.1% (active); in test [3], 40.5%; in [4] it was 84.3%; in test [5] it was 65.5%; in test [6], 77.2%. For the same molecule, the growth in [7] is 74.5%; in test [8], 74.7%; in test [9] it was 31.8%.
In the case of `CN1CCN(Cc2ccc(NC(=O)c3cncc(C#Cc4cnc(N)nc4)c3)cc2C(F)(F)F)CC1`, the growth is 16.3% in test [1]; 22.7% in test [2]; 33.1% in [3]; 29.6% in test [4]; 45.1% in test [5]; -21.2% (active) in test [6]. For the same molecule, the growth in [7] was 14.6%; in test [8] it was -12.5% (active); in [9], 60.1%.

Source of the values: PubChem BioAssay (NCI).
